From PubChem BioAssay (NCI)
Compounds without any hit were thinned out: in the full panel of roughly 83,000, 20% have a hit.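 Treatment: one concentration, 48 hours, 96-well format. Scoring: percent growth, with anything below 10 considered active.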 Unmarked numbers belong to inactive results. Activity calls are given as the source filed them.

What was measured:
Experiment in all cases: NCI-60 one-dose screen, 48 h (100 = growth as untreated, 0 = no growth, -100 = all killed)
SR leukemia = settings: 10 µM unless noted
OVCAR-8 ovarian = settings: 10 µM unless noted
OVCAR-5 ovarian = settings: 10 µM unless noted
OVCAR-4 ovarian = settings: 10 µM unless noted
SK-OV-3 ovarian = settings: 10 µM unless noted
IGROV1 ovarian = settings: 10 µM unless noted
OVCAR-3 ovarian = settings: 10 µM unless noted
HS 578T breast = settings: 10 µM
NCI/ADR-RES ovarian = settings: 10 µM unless noted
T-47D breast = settings: 10 µM unless noted
BT-549 breast = settings: 10 µM unless noted
MDA-MB-435 melanoma = settings: 10 µM unless noted
SW-620 colon = settings: 10 µM unless noted
MCF7 breast = settings: 10 µM unless noted
HCT-116 colon = settings: 10 µM unless noted
HCC-2998 colon = settings: 10 µM unless noted
KM12 colon = settings: 10 µM unless noted
RPMI-8226 leukemia = settings: 10 µM unless noted

SMILES | growth (SR leukemia) | growth (OVCAR-8 ovarian) | growth (OVCAR-5 ovarian) | growth (OVCAR-4 ovarian) | growth (SK-OV-3 ovarian) [%] | growth (IGROV1 ovarian) | growth (OVCAR-3 ovarian) | growth (HS 578T breast) | growth (NCI/ADR-RES ovarian) | growth (T-47D breast) | growth (BT-549 breast) | growth (MDA-MB-435 melanoma) | growth (SW-620 colon) | growth (MCF7 breast) | growth (HCT-116 colon) | growth (HCC-2998 colon) | growth (KM12 colon) | growth (RPMI-8226 leukemia)
CC(C)CC(NC(=O)OCC1c2ccccc2-c2ccccc21)C(=O)O (stereo not given) | 93.7% | 122% | 101% | 102% | 95 | 91% | 115% | 115% | 107% | 95.8% | 97% | 93.7% | 116% | 89.4% | 103% | 112% | 106% | 
O=C1Cc2c([nH]c3ccc([N+](=O)[O-])cc23)-c2ccccc2N1 | -8.53% (active) |  | 12.3% | 16.7% | 28.2 | -41.8% (active) | -14.4% (active) |  | 14.5% | 22.1% | 5.54% (active) | 16.2% | -3.84% (active) | 8.43% (active) | 4.3% (active) | -34.5% (active) | 4.23% (active) | -22.1% (active)
Cc1ccc(-c2nc3ccccc3c(=O)n2/N=C/c2cccc3ccccc23)cc1 | 49.8% |  | 102% | 76.2% | 76.4 | 50.1% | 71.6% | 100% | 78.6% | 42.6% | 80.1% | 69.2% | 93.9% | 62.9% | 71.5% | 80.5% | 69.1% | 73.6%
NC(N)=N/N=C\c1ccc(OCc2ccccc2)cc1 | 75.4% |  | 82.8% | 56.8% | 77.1 | 77.7% | 74.4% |  | 80% | 35.7% | 89.3% | 9.55% (active) | 73.9% | 17.3% | 61% | 82.3% | 58.8% | 83.4%
COC(=O)c1ccc(NC(N)=NCCC(C)(C)c2ccc(C(F)(F)F)cc2)nc1 | -22.2% (active) |  | 74.2% | 31.6% | 60.2 | 54.7% |  | 75.5% | 36.6% |  | 42.6% | 50.1% | 25% | 10% | 8.17% (active) | -54% (active) |  | -48.8% (active)
CN1CCN(c2ccc(N3Cc4ccccc4OC4=C3C(=O)c3c(O)ccc(O)c3C4=O)cn2)CC1 |  | 2.15% (active) | -32.5% (active) | -97.2% (active) | 26 | -59.3% (active) | -99.6% (active) | 23.5% | 5.09% (active) | -32.7% (active) | -78.8% (active) | 0.932% (active) | -61.1% (active) | -39.2% (active) | -80.9% (active) | -65.8% (active) | -53.2% (active) | -7.62% (active)
CC1=C(C(=O)Nc2ccc(F)cc2)C(c2ccc(C)cc2)C2=C(CC(C)(C)CC2=O)N1 (stereo not given) |  | 98.3% | 93.1% | 90.8% | 100 | 104% | 92.7% | 77.4% | 89.9% | 85.2% | 97.2% | 94.9% | 81.9% | 91.1% | 96.3% | 107% | 102% | 99.2%
CC1=C(C(=O)Nc2ccc(F)cc2)C(c2ccc(Cl)cc2)C2=C(CC(C)(C)CC2=O)N1 (stereo not given) |  | 89.1% | 93.5% | 77.6% | 101 | 89.6% | 89.9% | 80.4% | 87.9% | 82.6% | 99.9% | 91.6% | 94.6% | 80.1% | 86.9% | 99.6% | 92.6% | 70%
C#CCNC(=S)N/N=C(\C)c1ccccn1 | 3.06% (active) | 12.4% | 35.1% | 29.1% | 30.8 | 5.45% (active) | 16.6% |  | 8.45% (active) | 24.1% | -2.53% (active) | 33.1% | 34.3% | 4.54% (active) | 1.22% (active) | 35.1% | 23.5% | 
C=CCn1c(SCC(=O)Nc2ccc(C(=O)/C=C/c3ccc(Cl)cc3)cc2)nnc1-c1ccc(Cl)cc1 |  | 87.9% | 104% | 94.8% | 92 | 79.5% | 89.1% | 84.8% | 80.5% | 76% | 82.5% | 96.7% | 97.9% | 43.2% | -17.8% (active) | 90.4% | 94.2% | 17.2%
O=[N+]([O-])c1ccccc1CN1CCCCC1 |  | 108% | 102% | 114% | 127 | 114% | 109% | 118% | 104% | 115% | 98.4% | 109% | 106% | 108% | 106% | 101% | 128% | 109%
Cc1nc2n[nH]c(N)c2nc1C |  | 95.1% | 102% | 106% | 104 | 97.9% | 104% | 114% | 103% | 101% | 118% | 107% | 108% | 94.8% | 109% | 103% | 106% | 106%
COc1ccc(C2C3CCc4ccccc4C3=NN2C(=O)c2cc(OC)c(OC)c(OC)c2)cc1O (stereo not given) | 64.2% | 99.4% | 101% | 103% | 88 | 46.6% | 109% |  | 102% | 87% |  | 96.2% |  | 95.8% | 104% | 110% | 109% | 
COc1ccc(/C=C2\Cc3c(Br)cccc3C2=O)c(OC)c1 | 52.2% | 80.8% | 85.3% | 72.1% | 80.8 | 74.1% | 67.2% |  | 50.1% | 77.3% |  | 7.83% (active) | 43.2% | 55.6% | 15% | 84.1% | 46.8% | 
CC1CCN(Cc2ccc(NC(=O)c3cc4ccc5cccnc5c4[nH]3)cc2)CC1 | 2.01% (active) | 34.1% | 51.8% | 66.5% | 12.7 | 46.7% | -14.3% (active) | 33.7% |  | 38.4% | 42.8% | -67.6% (active) | 28.1% | 27.2% | 13.6% |  | 15.1% | 
O=C(NCCNC(=O)c1cc(S(=O)(=O)NCCc2ccccc2)c(O)c(O)c1O)c1cc(S(=O)(=O)NCCc2ccccc2)c(O)c(O)c1O |  | 40.2% | 82.3% | 62.3% | 33.1 | 31.5% | 19.7% | 52.2% | 76.1% | 84.1% | 48.8% | 35.2% | 54.7% | 34.9% | 33.5% | 38.6% | 34.1% | 79.5%
CC(=O)[C@H]1CC[C@H]2[C@@H]3CC[C@H]4CC=CC[C@]4(C)[C@H]3CC[C@]12C | 68.9% | 94.3% | 87% | 89.9% | 101 | 93.9% | 122% |  | 98.9% |  | 102% | 101% | 101% | 114% | 84.8% | 97.2% | 113% | 
Nc1ccc(C(OC(=O)c2cc3ccccc3c(Cc3c(O)c(C(=O)OC(c4ccc(N)cc4)(c4ccc(N)cc4)c4ccc(N)cc4)cc4ccccc34)c2O)(c2ccc(N)cc2)c2ccc(N)cc2)cc1 | 13.1% | 13.5% | 38.8% |  | 15.7 | 47.4% | -14.3% (active) | -18.4% (active) | 57.1% | 17.2% | -4.24% (active) | 6.93% (active) | 15.9% | 9.51% (active) | 8.88% (active) | 9.42% (active) | 5.29% (active) | 
